JMJD2A Tudor inh – qHTS Assay for Inhibitors of JMJD2A-Tudor Domain | Lysine-specific demethylase 4A (Homo sapiens), O75164 | AlphaScreen JMJD2A-Tudor / H3K4me3 peptide binding | Potency, µM (series often up to 114 µM), without a hit: at the top dose activity change, negative = inhibition, actives largely listed as inhibitors | 4.4% of 390,000 active; also: potency is read from the fitted curve at half-maximal effect; % is scaled to controls: 0 for no effect and ±100 for the full control effect; nearly all actives have a fitted effect of over 50% in size
Target sequence (O75164 whole entry, looked up, the tested form may be a part): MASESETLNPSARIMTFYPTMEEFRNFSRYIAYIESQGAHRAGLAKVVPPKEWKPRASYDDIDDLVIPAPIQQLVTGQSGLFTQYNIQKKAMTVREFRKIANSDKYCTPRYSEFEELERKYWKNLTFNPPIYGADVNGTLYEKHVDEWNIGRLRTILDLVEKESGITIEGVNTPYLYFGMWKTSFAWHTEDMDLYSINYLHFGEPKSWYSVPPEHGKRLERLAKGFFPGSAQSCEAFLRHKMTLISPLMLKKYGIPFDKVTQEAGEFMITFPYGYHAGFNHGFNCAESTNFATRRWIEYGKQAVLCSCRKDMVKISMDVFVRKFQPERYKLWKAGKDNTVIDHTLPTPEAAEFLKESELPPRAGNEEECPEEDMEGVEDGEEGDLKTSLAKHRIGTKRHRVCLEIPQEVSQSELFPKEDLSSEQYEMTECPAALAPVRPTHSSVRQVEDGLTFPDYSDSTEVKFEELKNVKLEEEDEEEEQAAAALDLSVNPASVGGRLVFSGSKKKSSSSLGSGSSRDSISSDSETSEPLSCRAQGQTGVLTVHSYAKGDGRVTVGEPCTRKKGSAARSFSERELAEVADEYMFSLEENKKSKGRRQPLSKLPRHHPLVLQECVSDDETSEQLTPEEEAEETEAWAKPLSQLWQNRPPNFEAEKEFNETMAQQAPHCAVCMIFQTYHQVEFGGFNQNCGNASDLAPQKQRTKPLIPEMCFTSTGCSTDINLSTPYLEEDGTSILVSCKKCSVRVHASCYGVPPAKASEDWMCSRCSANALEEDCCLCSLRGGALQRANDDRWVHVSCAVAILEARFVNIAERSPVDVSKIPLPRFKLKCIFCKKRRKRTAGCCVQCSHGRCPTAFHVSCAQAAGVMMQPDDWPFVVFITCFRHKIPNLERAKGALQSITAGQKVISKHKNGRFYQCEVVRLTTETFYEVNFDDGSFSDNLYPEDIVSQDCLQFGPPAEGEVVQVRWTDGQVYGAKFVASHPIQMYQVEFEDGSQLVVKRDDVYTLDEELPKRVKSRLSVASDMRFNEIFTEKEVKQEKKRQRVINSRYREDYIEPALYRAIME
CtBP-E1A inh – qHTS Assay for Inhibitors of the CtBP/E1A Interaction; CtBP / adenovirus E1A interaction (AlphaScreen); AlphaScreen GST-E1A/His-CtBP binding, 1536-well; active compounds read low; activity change, % (concentration not given with the values); 0.49% of 340,000 active; AID 651724, 2012; in the data active = activity change below about -65%; inconclusive = mostly about -30% to -63%; also: % is scaled to controls: 0 for no effect and ±100 for the full control effect
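In 5 uL wells, 23 nL compound meets equimolar GST-E1A and His-CtBP (5X stock 125 nM each) for 2 h, 37 °C. Beads (5X, 50 ug/mL) then 1 h, 37 °C, dark.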
Six1-Eya2 blk – qHTS Assay for Inhibitors of the Six1/Eya2 Interaction | Homeobox protein SIX1 (Homo sapiens) + Protein phosphatase EYA2 (Homo sapiens), … | AlphaScreen GST-Six1/His-Eya2 binding, biochemical; active compounds read low | activity change, % (test concentration not listed) | AID 651725, 2012 | 0.56% of 360,000 active; in the data active = activity change below about -65%; inconclusive = mostly about -30% to -63%; also: % is scaled to controls: 0 for no effect and ±100 for the full control effect
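Compounds are tested against tagged Six1 and Eya2 proteins bridged by glutathione donor and nickel acceptor beads; after a one-hour incubation at 37 °C without light, AlphaScreen emission is recorded.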
HP1b chromo inh – HTS for Inhibitors of HP1-beta Chromodomain Interactions with Methylated Histone Tails; Potency, µM (highest dose often 114 µM), inactives show top-dose activity change, negative = inhibition, actives largely listed as inhibitors; 0.56% of 390,000 active; Chromobox protein homolog 1 (Homo sapiens), P83916; AlphaScreen HP1-beta / biotin-H3K9me3 peptide binding; also: potency is read from the fitted curve at half-maximal effect; nearly all actives have a fitted effect of over 70% in size
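HP1-beta protein (50 nM final) preincubated 30 min at room temperature with biotinylated H3(1-18)K9me3 peptide (50 nM) in PBS pH 7.4, 0.01% Tween-20, then compound added for 30 min. AlphaScreen streptavidin donor/nickel chelate acceptor beads (10 ug/mL final), 30 min dark, luminescence read.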
G9a inh – qHTS Assay for Inhibitors of Histone Lysine Methyltransferase G9a. AID 504332, 2011. 8.8% of 350,000 active. G9a H3K9 monomethylation, AlphaScreen, 2 h. Potency, µM (highest dose often 102 µM), without a hit: at the top dose activity, negative = inhibition, hits mostly inhibitors; also: potency is read from the fitted curve at half-maximal effect; % is scaled to controls: 0 for no effect and ±100 for the full control effect; nearly all actives have a fitted effect of over 75% in size
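Signal arises when biotinylated H3K9 peptide, once monomethylated, bridges streptavidin donor and antibody-captured acceptor beads. Enzyme at 20 nM was preincubated 15 min with test compounds; peptide 500 nM and SAM 20 uM then reacted for 2 h.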
BAZ2B inh – qHTS Assay for Inhibitors of BAZ2B | Bromodomain adjacent to zinc finger domain protein 2B (Homo sapiens), Q9UIF8 | AlphaScreen BAZ2B-H3K14Ac peptide displacement | Potency, µM (titrated, usually from 114 µM), without a hit: at the highest dose activity change, negative = inhibition, hits mostly inhibitors | 4.4% of 360,000 active; also: potency is read from the fitted curve at half-maximal effect; % is scaled to controls: 0 for no effect and ±100 for the full control effect; nearly all actives have a fitted effect of over 60% in size
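Complex of BAZ2B and biotin-H3K14Ac (50 nM apiece) forms over 30 min at RT, then faces library compounds up to 110 uM for another 30 min; AlphaScreen beads added, 20 min dark incubation, luminescence read.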
The depositor's hits bear a star; u = inconclusive; x = not tested or not shown; ! = not active in a repeat; [ ] = dose if it differs, or a comment. Compounds with a hit are over-represented: about 10% of the library has one in this group of screens. Unless noted, calls follow the shape of the dose curve; as a rule, active = well fitted inhibition curve with a large enough effect; inconclusive = small, poorly fitted or top-dose-only effect; inactive = no such curve, though single readings can be large or run the other way.

SMILES	JMJD2A Tudor inh	CtBP-E1A inh	Six1-Eya2 blk	HP1b chromo inh	G9a inh	BAZ2B inh
Cc1nc(NS(=O)(=O)c2ccccc2)sc1C(=O)NNS(=O)(=O)c1ccccc1	-23%	-1	7	-13%	50µM*	-10%
COc1cc(/C=N/NC(=O)c2ccc(=O)[nH]n2)ccc1O	-22%	-12	0	6%	5%[59 µM]	6%
Cc1ccccc1-n1ncc(C(C)NC(=O)c2ccccc2)c1C (stereo not drawn)	0%	x	2	31%	13%	4%
Cc1cccc(C)c1OCC(O)CN1CCN(c2ccccn2)CC1 (stereo not drawn)	-14%	10	5	22%	u	x
CC1CCN(c2ccccc2NC(=S)NC(=O)c2cccs2)CC1	u	-22	-29	u	15%[12.7 µM]	35µM*
CCOc1cccc(/C=N/NC(=O)c2cc(-c3cccn3C)n[nH]2)c1O	u	-85*	-87*	u	48%[0.501 µM]	50µM*
NC(=O)CC[C@@H]1NC(=O)[C@H](Cc2ccc(O)cc2)NC(=O)c2cc([N+](=O)[O-])cc(F)c2OCC[C@@H](C(N)=O)NC1=O	-25%	-15	-9	6%	u	-11%
COc1ccccc1-c1n[nH]c(=S)n1N	u	0	3	16%	13µM*	u
Cc1nn(-c2cc(C(F)(F)F)ccc2Cl)c2nc(C(Cl)(Cl)Cl)[nH]c(=O)c12	-11%	3	1	32%	-3%	-20%
Cc1ccccc1-c1nnc(CN2CCC(C)CC2)o1	-7%	-14	1	24%	-13%	-16%
Cc1cc(/C=C2/SC(=S)N(c3cccc(Cl)c3)C2=O)c(C)n1-c1cccnc1	u	-27	u	-22%	x	x
O=C1CCCC2=C1C(c1ccc(O)c(O)c1)c1c(ccc3ncccc13)N2 (stereo not drawn)	-19%[11.4 µM]	x	-20	u	3.5µM*	45µM*
Cc1nn(C(C)C(=O)NNC(=S)Nc2ccc(Cl)cc2)c(C)c1[N+](=O)[O-] (stereo not drawn)	-22%	7	-1	3%	8.9µM*	-5%
COc1ccc(N(C(=O)c2ccco2)C(C(=O)NC2CCCC2)c2ccncc2)cc1OC (stereo not drawn)	1%	6	6	31%	71µM*	-5%
Cc1ccc(S(=O)(=O)Nc2c(C(=O)O)[nH]c3ccccc23)c(C)c1	56µM*	0	-3	u	u	u
COC(=O)C1CCN(C(=O)CC(NC(=O)C(F)(F)F)c2cccs2)CC1 (stereo not drawn)	-14%	x	0	20%	-5%	-5%
Cc1nnc(N/N=C/c2ccccc2F)n1N	-3%	-22	-7	38%	11%	-15%
COc1ccc(OC)c2sc(N3CCN(C(=O)c4ccc5c(c4)CCCC5)CC3)nc12	u	x	x	u	u	40µM*
O=C(O)c1ccc[n+]([O-])c1	x	x	x	x	-16%[12.7 µM]	x
c1ccc(Nc2cc(Nc3ccccc3)[nH]n2)cc1	u	5	-13	-26%	u	45µM*
Cc1ccc(S(=O)(=O)N(C)c2ccccc2C(=O)N2CCCC2)cc1	-9%	-3	1	11%	x	7%
CC(CN1CCCC1)C(=O)NN (stereo not drawn)	-7%	x	-2	56%	2%	-12%
Cn1cccc1CC(=O)N/N=C\c1ccccc1	-19%	-4	-4	7%	-43%	-31%
CCCCCCCC/C=C\CCCCCCCC(=O)OC[C@@H](O)COP(=O)(O)O	x	x	x	x	1%[59 µM]	x
O=C(O)c1c(C(=O)N2N=C3/C(=C/c4ccccc4)CCCC3C2c2ccccc2)cccc1[N+](=O)[O-] (stereo not drawn)	-21%	-19	15	16%	50µM*	u
